Screening data as filed in PubChem BioAssay.
A selection: hits, their analogues and other compounds. The true share with any hit is near 7.2%.
VLA-4 inh – inhibition in human VLA-4 binding assay, primary screen, VLA-4 allosteric modulator project, MLPCN library, flow cytometry, VLA-4 expressing cells; 330,000 tested, 0.2% active; Integrin alpha-4 (Homo sapiens), P13612; inhibition, % (about 7 µM as worked out from the volumes in the protocol); AID 2557, 2010; ligand binding flow cytometry; in the data active = inhibition above about 50%
ALR H2O2 inh – inhibitors of human ALR sulfhydryl oxidase, primary screen, biochemical, H2O2 detection, HRP-luminol luminescence, single point; FAD-linked sulfhydryl oxidase ALR (Homo sapiens), P55789; inhibition, % (concentration not given with the values); AID 485317, 2010; 290,000 tested, 3.8% active; purified ALR, DTT oxidation;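 active = mean replicate inhibition above about 79%, with every replicate also reaching it, limit read from the data; inconclusive = only one of the two criteria met; inactive = mean below limit and not every replicate reaching it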
Target sequence (P55789 whole entry, looked up): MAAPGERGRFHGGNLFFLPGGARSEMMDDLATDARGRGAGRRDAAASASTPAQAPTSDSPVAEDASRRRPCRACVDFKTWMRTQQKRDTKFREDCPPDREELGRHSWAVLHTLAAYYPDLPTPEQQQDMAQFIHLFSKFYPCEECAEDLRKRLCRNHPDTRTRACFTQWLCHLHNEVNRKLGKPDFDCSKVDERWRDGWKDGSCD
Efflux pump mplx – inhibitors of Candida efflux pumps in yeast, primary screen, S. cerevisiae, Nile Red, multiplex; AID 485275, 2010; S. cerevisiae Candida pump triplex; inhibition, % at 10 µM; 330,000 tested, 0.44% active;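 active = plate passing quality check with inhibition over a set limit, or well fluorescence over plate mean plus 4 SD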;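 also: Nile Red retained in pooled yeast measured as flow cytometry median fluorescence; higher means more Nile Red kept so more efflux inhibition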
Bfl-1 A1 inh – caspase 3/7 activation in MEF A1-2A-BIM cells, primary screen, A1 inhibitor project, cell-based, luminescence, HTS | caspase activation, % (no concentration beside the values) | AID 2462, 2010 | 330,000 tested, 0.066% active | Caspase-Glo 3/7 luminescence, 3 h; percent of clofoctol response, vehicle zero;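 active = over half of replicate activation scores above 10%, or exactly half above 10 with the replicate mean above 10; inconclusive = replicate mean below 10 yet half the replicates above 10; inactive = over half of replicates below 10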
Mot1-301 SUMO – yeast Mot1-301 growth rescue at high temperature, primary screen, SUMOylation pathway inhibitor project, S. cerevisiae, ATP luminescence, 38.5C | S. cerevisiae Mot1-301 growth rescue; percent above DMSO median, 100 means doubled | growth rescue, % at 18.8 µM | 320,000 tested, 1% active | AID 2716, 2010;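 active = every valid replicate shows activation above 250% relative to neutral control wells; inactive = the rest, any valid replicate at or below 250%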
AHR activator – AHR activators, primary screen, cell-based, luminescence, luciferase reporter, human. 320,000 tested, 2.5% active. Aryl hydrocarbon receptor (Homo sapiens), P35869. AHR-responsive luciferase reporter cells. AID 2796, 2010. activation, % at 5 µM; in the data active = activation above about 47%
A number is an active result; n = inactive; u = inconclusive; x = not tested or not shown.

SMILES	VLA-4 inh	ALR H2O2 inh	Efflux pump mplx	Bfl-1 A1 inh	Mot1-301 SUMO	AHR activator
O=C(NCc1ccc(F)cc1)C1CCCN(c2cnccn2)C1 (centres undefined)	n	n	n	n	n	52
O=C(/C=C/c1ccccc1Cl)c1ccccc(=O)c1O	n	n	n	n	n	n
Cc1ccc(N2CCN(C(=O)N3CCCC3)CC2)cc1Cl	n	98	n	n	n	n
CCN(CC)C(=O)c1cc2c(=O)n3cccc(C)c3nc2s1	n	n	n	n	n	47
Cc1ccc(S(=O)(=O)N2CCN(S(=O)(=O)c3c(C)n[nH]c3C)CC2)cc1C	n	x	n	n	n	n
COc1ccc(N=C(C)C2=C(O)COC2=O)cc1	n	n	n	n	n	n
Oc1ccc(/C=N/Nc2cccc(Cl)n2)c(O)c1	n	x	n	n	n	n
O=C(CSc1nccn1-c1ccccc1)Nc1ccc2c(c1)OCO2	n	x	n	n	n	n
CCC(C)(C)NC(=O)/C=C/c1ccccc1[N+](=O)[O-]	n	95	n	n	n	n
CC(C)CNC(=O)NC(=O)COC(=O)c1cc(F)cc(F)c1	n	n	n	n	n	n
O=C(Nc1ccc(Br)cc1)c1ccc2c(c1)OCO2	n	n	n	n	n	n
Cc1cc(C(F)(F)F)c2c(C)nn(-c3ccccc3)c2n1	n	n	n	n	n	n
CC1CCN(c2ccccc2NC(=S)NC(=O)c2ccc(-c3cccc([N+](=O)[O-])c3)o2)CC1	n	n	n	n	n	n
COc1cc(C(=O)OCc2ccc(C)cc2)cc(NC(=O)c2cccs2)c1OC	n	n	n	n	n	58.4
CCCCc1c(C)nn(-c2nnc3c4ccccc4n(CC)c3n2)c1C	n	n	n	n	n	52
CC(=O)NC(=S)Nc1cccc2ccc(C)nc12	n	n	n	n	n	n
CCC(C)(C)NC(=O)CCn1c(-c2ccccc2)cc(C(C)=O)c1C	n	n	n	n	n	n
CCN(CC)C(=O)COc1ccc2oc(C)c(C(=O)OC(C)C)c2c1	n	n	n	n	n	67
CCOC(=O)c1ccc(NC(=O)COc2ccccc2CNCCc2ccccc2)cc1	n	n	n	n	n	50
COc1ccccc1N1C(=O)S/C(=C\c2cccs2)C1=O	n	n	n	n	n	78
CCN(CC)S(=O)(=O)c1cccc(C(=O)N/N=C(\C)c2ccc(O)cc2O)c1	n	86.3	n	n	n	n
Cc1nn(C)cc1C(=O)/C=C/c1ccc([N+](=O)[O-])cc1	n	84	n	n	n	n
CC(=O)Nc1ccc(NC(=O)CSc2ncc(C(=O)Nc3ccccc3)c(=O)n2C)cc1	n	99	n	n	n	n
CCCN1CCN(C(=O)CCc2nnc3ccc(N4CCN(c5cccc(OC)c5)CC4)nn23)CC1	n	98.6	n	n	n	n
COc1ccc(N(CC(=O)NC2CCCCC2)C(=O)CCC(=O)Nc2nc(C)cs2)cc1	n	x	n	n	n	n
SMILES	VLA-4 inh	ALR H2O2 inh	Efflux pump mplx	Bfl-1 A1 inh	Mot1-301 SUMO	AHR activator
CCOc1[nH]n(-c2ccc(Cl)cc2)c(=O)c1C=NCc1cccnc1	n	n	n	n	n	56
CCOc1ccccc1NC(=S)Nc1ccccc1F	n	n	n	n	n	n
O=C(O)c1cc(=O)[nH]c2ccc(S(=O)(=O)Nc3ccc(F)cc3)cc12	n	n	n	n	n	n
Cn1nc(C(F)(F)F)c(C(=O)Nc2ccc(F)cc2F)c1Oc1cccc(Cl)c1	n	n	n	n	n	n
Cc1ccc(-n2nc(C)c(Sc3ccccc3[N+](=O)[O-])c2N)cc1	n	87	n	n	n	n
CCOC(=O)c1ccc(NC(=O)CC2C(=O)OCCN2CC)cc1 (centres undefined)	n	n	n	n	n	n
Cc1ccc(Nc2nc(N)nc(CSc3nccn3C)n2)c(C)c1	n	n	n	n	n	48
CCOC(=O)C(C)On1c(-c2ccccc2)nc2ccc([N+](=O)[O-])cc21 (centres undefined)	n	97.2	n	n	n	n
O=C(Cn1ccc2ccccc2c1=O)NCCC(=O)Nc1cccc(Cl)c1	n	n	n	n	n	n
COc1cccc(OC)c1-c1nn2c(-c3cc(-c4ccccc4)n[nH]3)nnc2s1	n	n	n	n	n	94
